Laboratory results published in PubChem BioAssay (Tox21).
Values joined by “and” are separate entries in the source; they are usually repeats but may differ in a detail not shown here. Equal entries are not always repeated. Inconclusive results are not listed. Active and inactive are the calls of the source. Calls follow the shape of the dose curve; as a rule, active = well fitted cell-killing curve with a large enough effect in the repeat runs; inconclusive = weak or mixed curves, or effect the other way; inactive = no such curve, though single readings can be large or run the other way.

Experiment: qHTS assay to identify small molecule antagonists of the glucocorticoid receptor (GR) signaling pathway - cell viability counter screen (AID 720693); also: nearly all actives have a fitted effect of over 55% in size
Settings: GR-bla HeLa viability, CellTiter-Glo luminescence, 18 h, with 5 nM dexamethasone present; series mostly up to 58.5 µM; viability change, negative = cytotoxic: at the top concentration
% is scaled to controls: 0 for no effect and ±100 for the full control effect; potency is read from the fitted curve at half-maximal effect.

Structure (SMILES)	viability change, negative = cytotoxic	Potency
CCCOC(=O)c1ccccc1O	5.93% (inactive)	
CO/N=C(\C(=O)N[C@@H]1C(=O)N2C(C(=O)O)=C(CSc3cnns3)CS[C@H]12)c1csc(N)n1	-0.159% (inactive)	
COC1=C(OC)C(=O)C(C/C=C(\C)CC/C=C(\C)CC/C=C(\C)CC/C=C(\C)CC/C=C(\C)CC/C=C(\C)CC/C=C(\C)CC/C=C(\C)CC/C=C(\C)CCC=C(C)C)=C(C)C1=O		inactive
C=C(Nc1ccc(OCC)cc1)Nc1ccc(OCC)cc1		inactive
N[C@H](CO)C(=O)O	8.27% (inactive)	
CCCCCCCCCCCCCC(=O)OCC(COP(=O)([O-])OCC[N+](C)(C)C)OC(=O)CCCCCCCCCCCCC (configuration not stated)	-0.534% (inactive)	
CC(C)(C)c1ccc2c(S(=O)(=O)O)c(C(C)(C)C)ccc2c1		inactive
CCCCCN=C(N)N/N=C/c1c[nH]c2ccc(OC)cc12	-0.505% (inactive)	
O=C1c2ccccc2C(=O)C1c1ccc(F)cc1	-8.26% (inactive)	
CCN(CC)CCn1c(=O)c(Cc2ccc(OC)cc2)nc2ccccc21	-1.15% (inactive)	
CN1[C@@H](CC(=O)c2ccccc2)CCC[C@H]1C[C@H](O)c1ccccc1	-15.6% (inactive)	
CC[C@H]1OC(=O)C[C@@H](O)[C@H](C)[C@@H](O[C@@H]2O[C@H](C)[C@@H](O[C@H]3C[C@@](C)(O)[C@@H](O)[C@H](C)O3)[C@H](N(C)C)[C@H]2O)[C@@H](CC=O)C[C@@H](C)C(=O)/C=C/C(C)=C/[C@@H]1CO[C@@H]1O[C@H](C)[C@@H](O)[C@@H](OC)[C@H]1OC		inactive
N#Cc1c(N(CC(=O)O)CC(=O)O)sc(C(=O)O)c1CC(=O)O	-4.64% (inactive)	
CC(=O)Oc1cc(C(F)(F)F)ccc1C(=O)O	12.5% [at 27 µM] (inactive)	
O=P(O)(O)CP(=O)(O)O	19.3% (inactive)	
O=C1CC[C@@H](C(=O)N[C@H]2C[C@@H]2c2ccccc2)N1	-0.6% (inactive)	
CO[C@H]1C[C@H](O[C@H]2[C@H](C)[C@@H](O[C@@H]3O[C@H](C)C[C@H](N(C)C)[C@H]3O)[C@@H](C)C[C@]3(CO3)C(=O)[C@H](C)[C@@H](O)[C@@H](C)[C@@H](C)OC(=O)[C@@H]2C)O[C@@H](C)[C@@H]1O	-3.22% [at 27 µM] (inactive)	
O=C(O)c1cc(O)c2c(c1)[C@H]([C@H]1c3cc(C(=O)O)cc(O)c3C(=O)c3c(O[C@@H]4O[C@H](CO)[C@@H](O)[C@H](O)[C@H]4O)cccc31)c1cccc(O[C@@H]3O[C@H](CO)[C@@H](O)[C@H](O)[C@H]3O)c1C2=O	-1.17% (inactive)	

Structure (SMILES)	viability change, negative = cytotoxic	Potency
CCOc1ccc(NC(=S)Nc2ccc(OCC)cc2)cc1	-12.4% (inactive)	
Oc1ccc(Cl)cc1C1CCCC1	4.46% (inactive)	
CNC(=O)C[C@@H](N)C(=O)N[C@@H](C(=O)N[C@@H]1C(=O)N2[C@@H]1SC(C)(C)[C@@H]2C(=O)O)c1ccc(O)cc1	8.68% (inactive)	
N[C@@H](Cc1cnc[nH]1)C(=O)O	9.67% (inactive)	
NS(=O)(=O)c1cc(Cl)c(Cl)c(S(N)(=O)=O)c1	-13.7% [at 27 µM] (inactive)	
COC(=O)C(CN)c1c[nH]c2ccc(OC)cc12 (configuration not stated)	3.92% (inactive)	
C=C1C(=C/C=C2\CCC[C@]3(C)[C@@H]([C@H](C)CCCC(C)C)CC[C@@H]23)C[C@@H](O)C[C@@H]1O		21.3 µM (active)
CN[C@H](CC(C)C)C(=O)N[C@H]1C(=O)N[C@@H](CC(N)=O)C(=O)N[C@H]2C(=O)N[C@H]3C(=O)N[C@H](C(=O)N[C@@H](C(=O)O)c4cc(O)cc(O)c4-c4cc3ccc4O)[C@H](O)c3ccc(c(Cl)c3)Oc3cc2cc(c3O[C@@H]2O[C@H](CO)[C@@H](O)[C@H](O)[C@H]2O[C@H]2C[C@](C)(N)C(O)[C@H](C)O2)Oc2ccc(cc2Cl)[C@H]1O (some centres not stated)		inactive
O=C1c2c(O)cccc2[C@H]([C@@H]2O[C@H](CO)[C@@H](O)[C@H](O)[C@H]2O)c2cc(CO)cc(O)c21		inactive
Nc1nc(NC2CC2)c2ncn([C@@H]3C=C[C@@H](CO)C3)c2n1	13.8% (inactive)	
Cc1ccc(C(C)(C)c2ccc(C)cc2)cc1	8.81% (inactive)	
Cc1cccc(C)c1NC(=O)C1CCCCN1C (configuration not stated)	1.49% (inactive)	
CC(=NCc1ccccc1)c1ccccc1O	-2.92% (inactive)	
CC(=O)OCC(=O)[C@@]1(O)CC[C@H]2[C@@H]3C[C@H](C)C4=CC(=O)C=C[C@]4(C)[C@H]3[C@@H](O)C[C@@]21C	5.25% (inactive)	
CCCCCCCCCCCCCCCCCCOCC(COP(=O)([O-])OCC[N+](C)(C)C)OC (configuration not stated)	3.87% (inactive)	
CON=C1C[C@]2(C[C@@H]3C[C@@H](C/C=C(\C)C[C@@H](C)/C=C/C=C4\CO[C@@H]5[C@H](O)C(C)=C[C@@H](C(=O)O3)[C@]45O)O2)O[C@H](/C(C)=C/C(C)C)[C@H]1C		7.56 µM (active) and 10.7 µM (active)
CC12CCC(C[N+](C)(CCC[N+](C)(C)C)C1)C2(C)C (configuration not stated)	4.07% (inactive)	
CSCCC(N)C(=O)O (configuration not stated)	-2.74% (inactive)	

Experiment: qHTS assay for identifying genotoxic compounds that show differential cytotoxicity against isogenic chicken DT40 cell lines with known DNA damage response pathways - wild type cell line (AID 743012); also: nearly all actives have a fitted effect of over 60% in size
Settings: DT40 wild type chicken cells viability, CellTiter-Glo, 40 h; series mostly up to 68.4 µM; activity change, negative = cytotoxicity: at the top concentration
Procedure, shortened: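 Wild type DT40, 300 cells/well, ~0.5 h settle at 37 C/5% CO2; compounds in DMSO added by pintool; 40 h at 37 C/5% CO2; CellTiter-Glo, 30 min RT; luminescence.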

Structure (SMILES)	activity change, negative = cytotoxicity	Potency
CCCOC(=O)c1ccccc1O	22.7% (inactive)	
CO/N=C(\C(=O)N[C@@H]1C(=O)N2C(C(=O)O)=C(CSc3cnns3)CS[C@H]12)c1csc(N)n1	2.75% (inactive)	
COC1=C(OC)C(=O)C(C/C=C(\C)CC/C=C(\C)CC/C=C(\C)CC/C=C(\C)CC/C=C(\C)CC/C=C(\C)CC/C=C(\C)CC/C=C(\C)CC/C=C(\C)CCC=C(C)C)=C(C)C1=O		inactive
C=C(Nc1ccc(OCC)cc1)Nc1ccc(OCC)cc1		29.8 µM (active) and 23.7 µM (active)
N[C@H](CO)C(=O)O	0.514% (inactive)	
CCCCCCCCCCCCCC(=O)OCC(COP(=O)([O-])OCC[N+](C)(C)C)OC(=O)CCCCCCCCCCCCC (configuration not stated)	0.606% (inactive)	
CC(C)(C)c1ccc2c(S(=O)(=O)O)c(C(C)(C)C)ccc2c1		inactive
CCCCCN=C(N)N/N=C/c1c[nH]c2ccc(OC)cc12	-3.64% (inactive)	
O=C1c2ccccc2C(=O)C1c1ccc(F)cc1	8.94% (inactive)	
CCN(CC)CCn1c(=O)c(Cc2ccc(OC)cc2)nc2ccccc21		26.6 µM (active)
CN1[C@@H](CC(=O)c2ccccc2)CCC[C@H]1C[C@H](O)c1ccccc1		26.6 µM (active)
CC[C@H]1OC(=O)C[C@@H](O)[C@H](C)[C@@H](O[C@@H]2O[C@H](C)[C@@H](O[C@H]3C[C@@](C)(O)[C@@H](O)[C@H](C)O3)[C@H](N(C)C)[C@H]2O)[C@@H](CC=O)C[C@@H](C)C(=O)/C=C/C(C)=C/[C@@H]1CO[C@@H]1O[C@H](C)[C@@H](O)[C@@H](OC)[C@H]1OC	9.88% (inactive)	
N#Cc1c(N(CC(=O)O)CC(=O)O)sc(C(=O)O)c1CC(=O)O	3.75% (inactive)	
CC(=O)Oc1cc(C(F)(F)F)ccc1C(=O)O	2.66% [at 31.4 µM] (inactive)	
O=P(O)(O)CP(=O)(O)O	8.63% (inactive)	
O=C1CC[C@@H](C(=O)N[C@H]2C[C@@H]2c2ccccc2)N1	14.4% (inactive)	
CO[C@H]1C[C@H](O[C@H]2[C@H](C)[C@@H](O[C@@H]3O[C@H](C)C[C@H](N(C)C)[C@H]3O)[C@@H](C)C[C@]3(CO3)C(=O)[C@H](C)[C@@H](O)[C@@H](C)[C@@H](C)OC(=O)[C@@H]2C)O[C@@H](C)[C@@H]1O	1.89% [at 31.4 µM] (inactive)	
O=C(O)c1cc(O)c2c(c1)[C@H]([C@H]1c3cc(C(=O)O)cc(O)c3C(=O)c3c(O[C@@H]4O[C@H](CO)[C@@H](O)[C@H](O)[C@H]4O)cccc31)c1cccc(O[C@@H]3O[C@H](CO)[C@@H](O)[C@H](O)[C@H]3O)c1C2=O	3.43% (inactive)	

Structure (SMILES)	activity change, negative = cytotoxicity	Potency
CCOc1ccc(NC(=S)Nc2ccc(OCC)cc2)cc1	-12.5% (inactive)	
Oc1ccc(Cl)cc1C1CCCC1		48.6 µM (active)
CNC(=O)C[C@@H](N)C(=O)N[C@@H](C(=O)N[C@@H]1C(=O)N2[C@@H]1SC(C)(C)[C@@H]2C(=O)O)c1ccc(O)cc1	8.79% (inactive)	
N[C@@H](Cc1cnc[nH]1)C(=O)O	0.367% (inactive)	
NS(=O)(=O)c1cc(Cl)c(Cl)c(S(N)(=O)=O)c1	0.0663% [at 31.4 µM] (inactive)	
COC(=O)C(CN)c1c[nH]c2ccc(OC)cc12 (configuration not stated)	4.51% (inactive)	
C=C1C(=C/C=C2\CCC[C@]3(C)[C@@H]([C@H](C)CCCC(C)C)CC[C@@H]23)C[C@@H](O)C[C@@H]1O		5.96 µM (active)
CN[C@H](CC(C)C)C(=O)N[C@H]1C(=O)N[C@@H](CC(N)=O)C(=O)N[C@H]2C(=O)N[C@H]3C(=O)N[C@H](C(=O)N[C@@H](C(=O)O)c4cc(O)cc(O)c4-c4cc3ccc4O)[C@H](O)c3ccc(c(Cl)c3)Oc3cc2cc(c3O[C@@H]2O[C@H](CO)[C@@H](O)[C@H](O)[C@H]2O[C@H]2C[C@](C)(N)C(O)[C@H](C)O2)Oc2ccc(cc2Cl)[C@H]1O (some centres not stated)		inactive
O=C1c2c(O)cccc2[C@H]([C@@H]2O[C@H](CO)[C@@H](O)[C@H](O)[C@H]2O)c2cc(CO)cc(O)c21		inactive
Nc1nc(NC2CC2)c2ncn([C@@H]3C=C[C@@H](CO)C3)c2n1	-24.6% (inactive)	
Cc1ccc(C(C)(C)c2ccc(C)cc2)cc1	-12.5% (inactive)	
Cc1cccc(C)c1NC(=O)C1CCCCN1C (configuration not stated)	5.87% (inactive)	
CC(=NCc1ccccc1)c1ccccc1O	5.37% (inactive)	
CC(=O)OCC(=O)[C@@]1(O)CC[C@H]2[C@@H]3C[C@H](C)C4=CC(=O)C=C[C@]4(C)[C@H]3[C@@H](O)C[C@@]21C	-18.5% (inactive)	
CCCCCCCCCCCCCCCCCCOCC(COP(=O)([O-])OCC[N+](C)(C)C)OC (configuration not stated)	4.21% (inactive)	
CON=C1C[C@]2(C[C@@H]3C[C@@H](C/C=C(\C)C[C@@H](C)/C=C/C=C4\CO[C@@H]5[C@H](O)C(C)=C[C@@H](C(=O)O3)[C@]45O)O2)O[C@H](/C(C)=C/C(C)C)[C@H]1C		13.3 µM (active) and 16.8 µM (active)
CC12CCC(C[N+](C)(CCC[N+](C)(C)C)C1)C2(C)C (configuration not stated)	11.4% (inactive)	
CSCCC(N)C(=O)O (configuration not stated)	6.88% (inactive)	
